This note sets out measurements from PubChem BioAssay AID911 (National Center for Advancing Translational Sciences (NCATS), 2007).

The other results are listed elsewhere or left out. A call without a number means that no potency is given here. Records with an inconclusive call do not appear. The source made the active and inactive calls. Calls follow the shape of the full dose curve.

Chain of Microtubule-associated protein tau (Homo sapiens) (P10636 whole entry, looked up): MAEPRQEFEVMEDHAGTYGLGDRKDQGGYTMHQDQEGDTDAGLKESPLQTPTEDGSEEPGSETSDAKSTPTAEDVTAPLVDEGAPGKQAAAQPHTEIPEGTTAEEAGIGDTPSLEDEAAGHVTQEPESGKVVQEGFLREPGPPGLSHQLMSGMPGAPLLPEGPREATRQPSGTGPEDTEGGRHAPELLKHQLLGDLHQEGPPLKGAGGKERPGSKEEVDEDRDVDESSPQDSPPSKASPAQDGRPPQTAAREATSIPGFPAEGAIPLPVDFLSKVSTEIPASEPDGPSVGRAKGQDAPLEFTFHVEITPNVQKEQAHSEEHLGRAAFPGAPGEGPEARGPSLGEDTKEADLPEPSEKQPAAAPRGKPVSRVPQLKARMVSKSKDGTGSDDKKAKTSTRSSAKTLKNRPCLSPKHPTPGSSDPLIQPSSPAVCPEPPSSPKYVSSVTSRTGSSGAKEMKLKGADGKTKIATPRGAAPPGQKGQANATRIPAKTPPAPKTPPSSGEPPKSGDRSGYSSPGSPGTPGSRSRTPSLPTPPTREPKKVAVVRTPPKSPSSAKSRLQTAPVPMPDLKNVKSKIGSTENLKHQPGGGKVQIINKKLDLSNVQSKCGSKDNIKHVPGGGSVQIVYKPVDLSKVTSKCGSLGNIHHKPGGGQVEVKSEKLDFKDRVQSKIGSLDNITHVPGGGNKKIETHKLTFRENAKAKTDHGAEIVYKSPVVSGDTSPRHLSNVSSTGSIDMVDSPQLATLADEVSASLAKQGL

The assay concerns the target Microtubule-associated protein tau (Homo sapiens) (UniProt P10636). In words: Tau ThS binding assay. The note with it: recombinant tau filaments, Thioflavin S fluorescence displacement. The source says: NIH Molecular Libraries Screening Centers Network [MLSCN] NIH Chemical Genomics Center [NCGC] MLSCN Grant: 1 X01 MH079825-01 Assay Provider: Jeffrey A. Kuret, Ohio State University NCGC Assay Overview: This assay is a confirmation study for the qHTS Assay for Tau Filament Binding (PubChem AID 596). Tau monomers form filaments in vitro in the presence of arachidonic acid. The dye Thioflavine S (ThS) binds to tau filaments and upon binding, increases in fluorescence several fold. Small molecules that displace ThS binding or prevent filament binding are identified by a reduction in ThS fluorescence.
NCGC Assay Protocol Summary The assay was performed in 96-well round bottom opaque plates (VWR, West Chester, PA) in 100 uL final volume. Recombinant His6-htau40 was diluted to 5 uM in assembly buffer (10 mM HEPES, pH 7.4, 100 mM NaCl, 5 mM dithiothreitol) containing 50 uM arachidonic acid inducer. ThS probe was then added to a final concentration of 10 uM with test compounds assayed at nine 3-fold dilutions beginning at 10 uM final concentration. Each compound was tested at least twice in separate assays. Controls without protein or without compound were included on each plate. […] Fluorescence (ex = 440 nm; em = 485 nm) was measured after brief shaking (10 s) in a FlexStation plate reader (Molecular Devices, Sunnyvale, CA) operated at sensitivity 10, automatic PMT. […]
For the compound `O=C(CCCCn1c(=O)[nH]c2ccccc2c1=O)NCc1ccc2c(c1)OCO2`, the result was inactive. `Oc1ccc(O)c2c(O)cccc12`: the Potency was 4.97 µM (active).
